Assay outcomes: PubChem BioAssay, National Center for Advancing Translational Sciences (NCATS)
Sampled rows, rich in hits. Any-hit rate of the full collection: about 12%.
Pf growth 48h: inhibits P. falciparum growth in the first generation, 48 h. P. falciparum luciferase growth in erythrocytes, 48 h. Potency, µM (highest dose often 28.7 µM), inactives show at the highest dose activity change, negative = inhibition, actives largely listed as inhibitors. 310,000 tested, 5.9% active; also: % is scaled to controls: 0 for no effect and ±100 for the full control effect
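Growth was read as firefly luciferase luminescence after a 48 h, 37 C, 5% CO2 exposure of compounds to reporter-bearing P. falciparum cultures (0.1% parasitemia, 2% hematocrit final) in Albumax-supplemented RPMI 1640.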
Sm TGR block: blocks Schistosoma mansoni thioredoxin glutathione reductase; Q962Y6; purified TGR, DTNB reduction, TNB absorbance 405 nm; Potency, µM (top dose mostly 114 µM), without a hit: at the highest dose activity change, negative = inhibition, hits mostly inhibitors; 360,000 tested, 3% active; also: % is scaled to controls: 0 for no effect and ±100 for the full control effect; nearly all actives have a fitted effect of over 60% in size
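First, TGR (20 nM dispensed) and NADPH were mixed with compound. Second, a 15 min room-temperature incubation followed. Third, further NADPH and then DTNB were added to start the reaction. Finally, TNB absorbance was monitored kinetically.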
SARS PLpro yeast: inhibitors of SARS-CoV papain-like protease in yeast; S. cerevisiae expressing SARS-CoV PLpro, growth rescue; 330,000 tested, 0.19% active; Potency, µM (series often up to 32.9 µM), inactives show at the top dose activity, positive = growth rescue, usual class: activators; calls by dose curve; also: 0% is about no effect; nearly all actives have a fitted effect of over 55% in size
Pf growth 96h: P. falciparum growth inhibition at 96 hour, primary screen for plastid delayed-death inhibitors; P. falciparum luciferase reporter growth, 96 h; Potency, µM (doses to about 28.7 µM), for inactives: top-dose activity change, negative = inhibition, actives largely listed as inhibitors; 320,000 tested, 6.9% active; AID 504834; also: % is scaled to controls: 0 for no effect and ±100 for the full control effect
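Infected RBCs, 2% Hct / 0.05% parasitemia final; luciferase-reporter P. falciparum; cpd 96 h, 37 C, 5% CO2; luciferase detection reagent; luminescence.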
* marks the source's active call; other numbers are inactive results; [ ] = another dose, or the depositor's remark. Unless noted, calls follow the shape of the dose curve; as a rule, active = well fitted curve in the direction sought with a large enough effect; inconclusive = small, poorly fitted or top-dose-only effect, or another doubt; inactive = no such curve, though single readings can be large; an effect the other way counts as inactive or inconclusive. Potency is read from the fitted curve at half-maximal effect.

For CCS(=O)(=O)N1CCc2cc(C(=O)NCc3ccc(Cl)cc3)ccc21 the results were Sm TGR block -4%.
CCOCCCN(C)C1CCN(C(=O)c2oc3ccccc3c2NC(=O)Cc2ccc(F)cc2)CC1 was read as Pf growth 48h inconclusive, Sm TGR block -1%, SARS PLpro yeast -10% and Pf growth 96h 36%.
Screening Cc1cc(NC(=O)Nc2ccc(Cl)cc2)no1 returned Pf growth 48h 74%, Sm TGR block 17%, SARS PLpro yeast -11% and Pf growth 96h inconclusive.
`Cc1cc2c(c(=O)n1Cc1ccccc1)C1O[C@](CCCCN3C(=O)c4ccccc4C3=O)(Cc3cc(C#N)ccc31)O2` gave Pf growth 48h inconclusive, Sm TGR block inconclusive, SARS PLpro yeast 8%[6.58 µM] and Pf growth 96h inconclusive.
`COc1ccc(S(=O)(=O)N2CCOCC2)cc1C(=O)N(C)Cc1ccco1` gave SARS PLpro yeast -3%.
`O=C(/C=C/c1ccc2c(c1)OCO2)NCCCN1CCOCC1` gave Pf growth 48h 0%, Sm TGR block 0%, SARS PLpro yeast 6% and Pf growth 96h -13%.
For CC(=O)c1cccc(NC(c2ccc(F)cc2)c2nnc(-c3ccccc3)o2)c1 (configuration not stated) the results were Sm TGR block 16%.
`COC(=O)CSc1nc2ccc(NC(=O)CSc3nnnn3Cc3ccccc3)cc2s1` gave Pf growth 48h 0%, Sm TGR block 5%, SARS PLpro yeast 4% and Pf growth 96h inconclusive.
Screening CCOc1cc(/C=N/NC(=O)CN2CCCCC2)ccc1OCc1ccccc1 returned Pf growth 48h 40%, Sm TGR block -17%, SARS PLpro yeast -10% and Pf growth 96h 36%.
Screening CC(C)C(=O)c1cn(CC(=O)NCc2ccc3c(c2)OCO3)c2ccccc12 returned Pf growth 48h 12µM*, Sm TGR block -4%, SARS PLpro yeast 16% and Pf growth 96h -18%.
COc1cc(OC)cc(-c2c(-c3cccs3)c3cc(-c4ccc5c(c4)OCCO5)ccc3n2C)c1 was read as Pf growth 48h 6.6µM*, Sm TGR block -27%, SARS PLpro yeast -1% and Pf growth 96h inconclusive.
For Cc1ccccc1OCCOc1ccccc1C=C(C#N)C#N the results were Pf growth 48h 14%, Sm TGR block 4µM*, SARS PLpro yeast -25% and Pf growth 96h 161%.
Cc1ccc(C(=O)N/C(=C\c2ccco2)C(=O)NCCN2CCOCC2)cc1 was read as Pf growth 48h 25%, Sm TGR block -1%, SARS PLpro yeast 0% and Pf growth 96h 32%.
For C=CCn1c(SCC(=O)NC(=O)c2cccn2C)nc2ccccc2c1=O the results were Pf growth 48h 3.7µM*, Sm TGR block 4%, SARS PLpro yeast -1% and Pf growth 96h 10%.
Cc1[nH]c2ccccc2c1C(c1ccccn1)N1CCC(C(N)=O)CC1 (configuration not stated) was read as Pf growth 48h -13%, Sm TGR block 0.35µM*, SARS PLpro yeast -1% and Pf growth 96h -28%.
For O=C1C2=C(C(=O)c3ccccc31)C1O[C@](CCCCN3C(=O)c4ccccc4C3=O)(Cc3ccccc31)O2 the results were Pf growth 48h inconclusive, Sm TGR block inconclusive, SARS PLpro yeast -5%[6.58 µM] and Pf growth 96h inconclusive.
For Cc1cnc(NC(=O)c2c(Cl)cnn2C)s1 the results were Pf growth 48h 28%, Sm TGR block 0%, SARS PLpro yeast -8% and Pf growth 96h 10%.
For Cc1ccc(S(=O)(=O)N(C)c2ccc(OCC(=O)NCc3ccco3)cc2)cc1 the results were Pf growth 48h -11%, Sm TGR block 2% and SARS PLpro yeast 0%.
Screening Cc1ccc(OCCCC(=O)Nc2ccc(S(=O)(=O)N3CCOCC3)cc2)cc1 returned Pf growth 48h inconclusive, Sm TGR block -8%, SARS PLpro yeast -3% and Pf growth 96h -26%.
Screening Cn1c(=O)n(C)c2cc(CNCc3ccc(F)cc3)ccc21 returned Sm TGR block 4%.
COc1ccc(NCc2cc3cc4c(cc3n(CC(=O)Nc3ccc(C)cc3)c2=O)OCO4)cc1 was read as Sm TGR block -16%.
`O=C(CN(c1ccccc1)S(=O)(=O)c1ccccc1)Nc1ccccc1C(=O)NCc1ccco1` gave Pf growth 48h 0%, Sm TGR block 0%, SARS PLpro yeast 14% and Pf growth 96h 157%.
Screening C=C1CC[C@H](O)C/C1=C/C=C1\CCC[C@]2(C)[C@@H]([C@H](C)CCCC(C)C)CC[C@@H]12 returned Pf growth 48h 30% and Pf growth 96h 3%.
For COc1ccc(/C=N/NC(=S)N[C@H]2CC3CCC2C3)cc1 (some centres not stated) the results were Pf growth 48h 4.1µM*, Sm TGR block 3%, SARS PLpro yeast 2% and Pf growth 96h 5.2µM*.
For O=C(OCCCOC(=O)c1ccc(Br)o1)c1ccc(Br)o1 the results were Pf growth 48h 11%, Sm TGR block 5%, SARS PLpro yeast 3% and Pf growth 96h 56%.
Screening Cc1ccc(/C=C2/SC(=S)N(C3CCCCC3)C2=O)o1 returned Pf growth 48h 1%, Sm TGR block 45µM*, SARS PLpro yeast 0% and Pf growth 96h 60%.
Screening C=CCn1c(SCC(=O)Nc2cc3oc4ccccc4c3cc2OC)nnc1-c1cnccn1 returned Pf growth 48h 9.3µM*, Sm TGR block 0%, SARS PLpro yeast -2% and Pf growth 96h -15%.
Screening O=[N+]([O-])c1ccc(-n2nnnc2CN2CCCCC2)cc1 returned Pf growth 48h 10%, Sm TGR block -16%, SARS PLpro yeast 1% and Pf growth 96h -2%.
O=C(CCl)Nc1cc(-c2ccccc2)nn1-c1ccccc1 was read as Sm TGR block 13µM*, SARS PLpro yeast 23% and Pf growth 96h 6.6µM*.
For CC(C)CN(C(=O)COC(=O)C12CC3CC(CC(Cl)(C3)C1)C2)c1c(N)n(Cc2ccccc2)c(=O)[nH]c1=O the results were Pf growth 48h 4.7µM*, Sm TGR block -2%, SARS PLpro yeast 1% and Pf growth 96h inconclusive.
`Cc1ccc(NC(=O)CN2C(=O)N/C(=C/c3ccc(C)o3)C2=O)cc1` gave Pf growth 48h 35%, Sm TGR block 35µM*, SARS PLpro yeast -5% and Pf growth 96h 96%.
`O=c1cc(-c2cccc3ccccc23)[nH][nH]1` gave Pf growth 48h -25%, Sm TGR block -13%, SARS PLpro yeast inconclusive and Pf growth 96h 52%.
`COc1cccc(C(=O)OCC(=O)N2CCc3ccccc3C2)c1` gave SARS PLpro yeast -12%.
`CCN(CC)c1ccc(C(=O)N2CCC(c3ccncc3)CC2)cc1` gave Sm TGR block -14%.
`CCOC(=O)C1=C(c2ccccc2)N=c2s/c(=C\c3ccc(O)cc3)c(=O)n2C1c1cccs1` (configuration not stated) gave Pf growth 48h 2.9µM*, Sm TGR block -19%, SARS PLpro yeast -34% and Pf growth 96h 2.6µM*.
Screening COc1ccccc1-n1c(C)nnc1SCC(N)=O returned Pf growth 48h 11%, Sm TGR block 7%, SARS PLpro yeast 2% and Pf growth 96h 4%.
